The list is not random: actives were taken first. Their share in the collection is about 5.3%.
Tau FP inhib: blocks human tau fibril formation measured by polarization | AID 1468 | K18 P301L tau heparin fibrillization, Alexa594 FP, 6 h | P10636 | Potency, µM (highest dose often 57.7 µM), usual class: inhibitors | hit rate 0.39% among 280,000; further: nearly all actives have a fitted effect of over 55% in size
Target sequence (P10636 561-689 P618L limits assumed): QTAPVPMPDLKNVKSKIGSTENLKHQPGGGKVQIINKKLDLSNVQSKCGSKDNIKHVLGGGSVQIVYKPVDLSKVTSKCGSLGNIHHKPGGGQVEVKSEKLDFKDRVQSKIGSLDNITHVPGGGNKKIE
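K18 P301L tau (15 uM unlabeled/0.24 uM Alexa 594-labeled, final) + compound + heparin 20 uM final; 100 mM NaOAc pH 7; 6 hr 37 C; ThT 30 uM final added, 1 hr RT; FP ex 555/em 632 nm.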
Tau fluor counter: counter-screen for tau fibril formation inhibitors; hit rate 0.93% among 280,000; tau K18 P301L Alexa594 fluorescence, heparin fibrillization; AID 1463; Potency, µM (series often up to 57.7 µM); further: nearly all actives have a fitted effect of over 55% in size
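Human tau K18 P301L (15 uM unlabeled, 0.24 uM Alexa 594-labeled) in 100 mM sodium acetate pH 7 with 20 uM heparin, 6 hr at 37 C. ThT 30 uM added, 1 hr ambient; Alexa 594 FP and total fluorescence read at 555/632 nm.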
Sfp inh: Sfp phosphopantetheinyl transferase inhibition; hit rate 3.5% among 310,000; Biochemical Sfp PPTase activity, qHTS; Potency, µM, actives largely listed as inhibitors;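 further: the enzyme is Sfp with the accession as filed and its product quenches rhodamine fluorescence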
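Buffer: 50 mM Hepes-Na pH 7.6, 10 mM MgCl2, 0.01% Nonidet P-40, 0.01% BSA. Enzyme 15 nM, pre-exposed to compound 15 min; substrates then added and fluorescence change tracked over 30 min.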
Coupling enz: inhibits coupling enzyme system, counter-screen for aldolase hits | coupling enzyme system counterscreen, AmpLite Red fluorescence | activity change, negative = inhibition, % at 58.2 µM, hits read low | AID 2472 | hit rate 0.67% among 290,000; in the data active means activity change below about -30%
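First, compound is pin-transferred into glyceraldehyde-3-phosphate coupling-enzyme reagent at 57.5 uM final and held 10 min at RT. Next, substrate, coupling system and AmpLite Red are added. After 20 min RT, fluorescence (525/598 nm) is read.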
Tau fibril ThT: tau fibrillization inhibition (ThT binding); recombinant tau K18 P301L (four-repeat tau fragment), heparin-induced fibrillization, ThT fluorescence; Potency, µM (top dose mostly 57.4 µM), actives largely listed as inhibitors; hit rate 2.1% among 270,000; AID 1460; P10636; further: nearly all actives have a fitted effect of over 55% in size
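Heparin-induced (20 uM) aggregation of recombinant human K18 P301L tau, 15 uM unlabeled with 0.24 uM labeled, pH 7 acetate buffer, 6 hr at 37 C with compound. Fibrils quantified by 30 uM ThT fluorescence after 1 hr ambient incubation.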
KDM4E inh: inhibitors of human JMJD2E histone demethylase | hit rate 1.6% among 230,000 | B2RXH2 | Potency, µM (doses to about 57.1 µM), most hits filed as inhibitors | AID 2147 | JMJD2E catalytic domain, FDH-coupled NADH fluorescence (FDH is formaldehyde dehydrogenase); further: nearly all actives have a fitted effect of over 50% in size
Target sequence (B2RXH2 1-337 limits assumed): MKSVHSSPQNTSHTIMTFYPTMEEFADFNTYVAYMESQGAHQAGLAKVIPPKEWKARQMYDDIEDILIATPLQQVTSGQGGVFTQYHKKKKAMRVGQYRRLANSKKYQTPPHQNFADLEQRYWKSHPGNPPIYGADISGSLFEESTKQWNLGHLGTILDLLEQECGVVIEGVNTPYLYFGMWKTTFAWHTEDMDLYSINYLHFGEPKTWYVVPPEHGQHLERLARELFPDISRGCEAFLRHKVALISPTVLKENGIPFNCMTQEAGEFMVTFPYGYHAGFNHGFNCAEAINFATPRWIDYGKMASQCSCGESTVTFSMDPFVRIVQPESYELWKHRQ
A number is an active result; n = inactive; u = inconclusive; x = no result given; [ ] = remark or other dose. Unless noted, the call rests on the fitted dose curve; in most records, active means well fitted curve in the direction sought with a large enough effect; inconclusive means small, poorly fitted or top-dose-only effect, or another doubt; inactive means no such curve, though single readings can be large; an effect the other way counts as inactive or inconclusive.

SMILES	Tau FP inhib	Tau fluor counter	Sfp inh	Coupling enz	Tau fibril ThT	KDM4E inh
COc1ccc(-c2cn[nH]c2-c2ccc(OCc3ccccc3)cc2O)cc1	u	6.31µM[quencher]	n	n	n	n
O=C(O)CCC(=O)NNc1nc2ccccc2nc1-c1ccccc1	n	n	56µM	n	n	u
CC(C)c1ccc(C2=NC(c3ccncc3)=Nc3ccc(F)cc3N2)cc1	n	u	x	x	u	x
Cc1cc(C)nc(SCc2ccc(C(=O)N/N=C/c3cccc(O)c3O)cc2)n1	n	u	n	n	u	3.2µM
O=C(O)Cn1cc(/C=N/Nc2ccc([N+](=O)[O-])cn2)c2ccccc21	x	x	u	n	x	x
Cc1ccc(C(=O)N/C(=C\c2ccc(-c3ccccc3[N+](=O)[O-])o2)C(=O)NCCCN(C)C)cc1	x	x	n	n	x	x
COc1ccc2nc(NC(=O)CN3CCN(C)CC3)sc2c1	n	n	n	n	n	n
NCCNC(=O)c1ccc(Cl)cn1	x	x	u	n	x	x
Cc1ccc2cc(C(c3nnnn3C(C)(C)C)N3CCCC3)c(=O)[nH]c2c1C (centres undefined)	u	n	45µM	n	u	u
Cc1noc(C)c1-c1cc(NCCN2CCOCC2)ncn1	x	x	n	n	x	x
CCOc1ccc(NS(=O)(=O)c2ccc3[nH]cc(C(=O)NCc4ccco4)c(=O)c3c2)cc1	15.8µM	u	x	x	n	x
O=C(Nc1nc(-c2cc3ccccc3oc2=O)cs1)c1ccco1	n	n	n	n	n	u
O=C(Nc1sc2c(c1C(=O)Nc1cccc(Cl)c1)CCCC2)c1cccs1	u	n	x	x	11µM	x
COc1ccc(OC)c(NC(=O)CN2C(=O)CC(C)Sc3ccccc32)c1 (centres undefined)	n	n	x	x	n	x
O=C(NN1C(=O)/C(=C\c2ccc(O)c([N+](=O)[O-])c2)SC1=S)c1ccccc1Cl	n	u	n	n	3.16µM	n
Cc1ccc(NC(=O)CSc2nc3c(sc4ccccc43)c(=O)n2CCCC(=O)NC2CCCC2)cc1C	n	n	x	x	n	x
O=C(CN1CCN(Cc2ccccc2Cl)CC1)N/N=C/C=C/c1ccco1	n	n	n	n	u	n
O=C(O)CCc1ccc(-c2ccccc2)n1-c1cccc(C(=O)O)c1	x	x	71µM	n	x	x
Cc1c(C(=O)O)cccc1-n1c(C)cc(/C=N/Nc2ccc([N+](=O)[O-])cn2)c1C	n	u	32µM	n	13µM	n
COc1cc(-c2nc3ccccn3c2/N=C/c2cc(OC)c(O)cc2Cl)ccc1O	u	u	n	n	14µM	u
COCCN(C(=S)Nc1ccc(OC)c(Cl)c1)C1CCN(C(C)C)CC1	n	n	39.8µM	n	n	n
CCOC(=O)c1c(C)oc2c1c(C=NCCO)c(O)c1ccccc12	n	u	50µM	-65	13µM	n
Cc1nc(-c2ccc(Cl)cc2)oc1COC(C)(C)C(=O)O	x	x	n	x	x	x
CCn1c(O)c(/C=C/C=C/C=Nc2ccccc2)sc1=S	n	n	u	n	u	n
CCOC(=O)N1CCC(NC(=O)c2ccc3c(Cl)c4c(nc3c2)CCCC4)CC1	n	n	25.1µM	n	n	n
SMILES	Tau FP inhib	Tau fluor counter	Sfp inh	Coupling enz	Tau fibril ThT	KDM4E inh
CCN(CC)c1ccc2c(Cl)c(Br)c(=O)oc2c1	n	u	56µM	n	n	u
S=C(NC1CCCCC1)N1CCOCCOCCN(C(=S)NC2CCCCC2)CCOCC1	u	n	n	n	x	n
O=c1cc(Cl)[nH]n(-c2ccccc2)c1=O	x	x	n	n	x	x
Cc1cc(C)cc(Nc2cc(C(=O)NCCCN(C)C3CCCCC3)c3ccccc3n2)c1	n	3.2µM[quencher]	x	x	u	x
O=C(Nc1cccc(Cl)c1Cl)c1cc(S(=O)(=O)N2CCC3(CC2)OCCO3)ccc1F	u	u	x	x	n	x
COc1ccc(Cn2c(SCc3cc(C)ccc3C)nc3cc(OC)c(OC)cc3c2=N)cc1	n	n	3.2µM	n	u	n
CC(C)(C)C(=O)/C(C#N)=C/c1cccs1	n	u	n	n	x	n
N#C/C(=N\Nc1ccc([N+](=O)[O-])cc1)C(N)=S	n	n	45µM	n	x	n
Cc1cccc2cc(C(c3nnnn3CC3CCCO3)N3CCCc4ccccc43)c(=O)[nH]c12 (centres undefined)	n	n	n	n	u	n
COC(=O)CSc1nc2nc(-c3cccs3)cc(C(F)(F)F)c2c(=O)[nH]1	x	x	n	n	x	x
C=CC1=C2C=C(C3CC3)N(Cc3ccco3)C=C2C(=O)C(C)(OC(=O)c2ccco2)C1=O (centres undefined)	n[11.6 µM]	n[11.6 µM]	n	n	n[11.5 µM]	n[11.4 µM]
CCc1ccc(S(=O)(=O)/N=C2\C=C(Nc3ccc(C(=O)O)cc3)C(=O)c3ccccc32)cc1	x	x	n	-47.6	x	x
CC(C)(C)c1csc(N/N=C/c2cccnc2)n1	n	u	n	n	u	n
COc1cc(OC)c(OC)cc1/C=N/NC(=S)NCCN1CCOCC1	n	n	n	n	n	u
Oc1ccc(Cl)cc1C1=Nc2ccccc2N=C(c2ccco2)C1	n	n	n	n	n	u
O=C(N/N=C\c1cccc([N+](=O)[O-])c1O)C1COc2ccccc2O1 (centres undefined)	n	n	n	n	7.9µM	u
O=[N+]([O-])c1ccc(N=Cc2sc3ccccc3c2O)cc1	n	n	n	n	0.71µM	u
CCC1(c2ccc(O)cc2)NC(=O)NC1=O (centres undefined)	x	x	n	n	x	x
Cc1ccc(-n2c(-c3ccccc3)c[nH]c2=S)cc1	n	n	n	n	n	n
O=C1C=CC(=O)N1c1cccc(-c2ccccc2)c1	n	n	1.8µM	n	n	n
O=c1oc2cc(O)ccc2c2oc3cc(O)ccc3c12	n	25.1µM[quencher]	n	n	u	u
Cc1cc(C)n(-c2ncccc2[N+](=O)[O-])n1	n	n	n	n	n	n
COC(=O)C1CSc2[nH]c(=O)sc2C1c1ccccc1 (centres undefined)	n	n	45µM	n	n	n
COC(=O)Cc1[nH]n(-c2nc3ccccc3s2)c(=O)c1C(C)=O	n	n	79µM	n	n	u
O=C(NNc1nc(-c2ccc(F)cc2)cs1)c1ccccc1	n	n	50.1µM	n	u	u
CC1=NN(CCC#N)C(=O)/C1=C/c1ccc(N(C)C)cc1	n	n	n	n	25µM	n
